Bioassay records as filed in PubChem.
A selection: hits, their analogues and other compounds. The true share with any hit is near 8.3%.
MCF10A rereplic – inducers of DNA re-replication in MCF 10A breast cells; MCF 10A DNA re-replication, Hoechst nuclear intensity, 48 h; 2.9% of 350,000 active; Potency, µM (highest dose often 46.1 µM), usual class: activators; further: nearly all actives have a fitted effect of over 50% in size
SW480 rerep – induces DNA re-replication in SW480 colon adenocarcinoma cells. SW480 DNA re-replication, Hoechst DNA content imaging, 48 h. Potency, µM (doses to about 46.1 µM), actives largely listed as activators. AID 624297. 1.8% of 340,000 active; further: nearly all actives have a fitted effect of over 55% in size
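Treated cells incubate 48 hr (37 C, 5% CO2), are stained 40 min with Hoechst, and nuclear fluorescence is enumerated; a rise in nuclei with high DNA signal marks re-replication.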
VP16 counter – counter-screen for ROR gamma inhibitors: Gal4-VP16 reporter; Drosophila S2 Gal4-VP16 UAS-luciferase, luminescence, 20 h; Potency, µM (titrated, usually from 53.6 µM), most hits filed as inhibitors; 3.5% of 310,000 active; AID 2546;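 further: Gal4-VP16 expression switched on by copper sulfate through the metallothionein promoter; nearly all actives have a fitted effect of over 50% in size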
RORgamma inh – inhibitors of mouse ROR gamma transcriptional activity; Drosophila S2 Gal4-RORgamma UAS-luciferase reporter, 20 h; Potency, µM (doses to about 53.6 µM), actives largely listed as inhibitors; 5.4% of 310,000 active; further: nearly all actives have a fitted effect of over 60% in size
Target sequence (P51450 whole entry, looked up, the tested form may be a part): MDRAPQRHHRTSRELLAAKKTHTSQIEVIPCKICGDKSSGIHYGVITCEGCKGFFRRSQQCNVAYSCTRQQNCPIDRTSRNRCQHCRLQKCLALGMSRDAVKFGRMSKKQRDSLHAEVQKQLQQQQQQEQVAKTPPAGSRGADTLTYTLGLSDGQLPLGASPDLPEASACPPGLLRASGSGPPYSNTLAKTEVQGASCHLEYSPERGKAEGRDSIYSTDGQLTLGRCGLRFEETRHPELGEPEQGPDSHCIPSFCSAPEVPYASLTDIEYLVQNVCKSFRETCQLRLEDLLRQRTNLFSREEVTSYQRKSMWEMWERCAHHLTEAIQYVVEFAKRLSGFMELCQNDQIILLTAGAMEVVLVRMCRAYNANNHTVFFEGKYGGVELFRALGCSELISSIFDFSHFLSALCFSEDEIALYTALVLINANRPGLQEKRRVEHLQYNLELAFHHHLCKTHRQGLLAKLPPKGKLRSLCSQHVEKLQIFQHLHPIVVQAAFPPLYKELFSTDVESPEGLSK
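ROR gamma transcriptional activity was tracked as Gal4-UAS luciferase output in stably transfected Drosophila Schneider cells, with compound added 1 hr before 700 uM copper sulfate induction and a 20 hr ambient-temperature incubation.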
Chronic BCR inh – chronic active BCR signaling inhibition. ABC-DLBCL IkBa-CBG/CBR reporter, luminescence ratio, 4 h. 0.05% of 340,000 active. Potency, µM (doses to about 46.1 µM), usual class: inhibitors. AID 493014; active means well fitted inhibition curve with a large enough effect in the signal ratio, with a control signal flat, not every such curve was filed as active; inconclusive means small, poorly fitted or top-dose-only effect, or effect the other way, or a change in a side signal; the % refers to the signal ratio
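Cell line TMD8 (human ABC DLBCL), stably expressing tet-inducible CBG68-IkBa fusion and CBR; IMDM/0.5% FBS; cpd up to 46 uM; dox induction, 4 h, 37C/5% CO2; dual luminescence; green/red ratio; MG132 control.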
Giardia kill – kills Giardia lamblia | Giardia lamblia trophozoite viability | activity change, % at 7.66 µM, hits read low | AID 540267 | 0.15% of 340,000 active; in the data active means activity change below about -80%; inconclusive means between about -30% and that limit;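 further: parasites exposed to compound for two days anaerobically before the ATP read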
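Giardia trophozoites, 100 cells per well, were exposed to compounds for 48 hrs at 37 deg C under anaerobic conditions; viability was then read as ATP content by bioluminescence after 15-30 min at room temperature.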
Each line names hits and unclear results; the compound was inactive in the other large screens. Unless noted, the call rests on the fitted dose curve; in most records, active means well fitted curve in the direction sought with a large enough effect; inconclusive means small, poorly fitted or top-dose-only effect, or another doubt; inactive means no such curve, though single readings can be large; an effect the other way counts as inactive or inconclusive.

COc1ccc(-c2cc(=O)n(-c3ccc([N+](=O)[O-])cc3)[nH]2)cc1	MCF10A rereplic 16.4µM, Chronic BCR inh inconclusive
Cc1cccc(NC(=O)NNC(=O)c2cc3ccccc3cc2O)c1C	MCF10A rereplic inconclusive
CC(C)c1ccc(COc2ccc(C(=O)N3CCOCC3)cc2)cc1	RORgamma inh inconclusive
COc1ccc(/C=C(\C#N)c2nc3ccccc3[nH]2)cc1O	MCF10A rereplic inconclusive, SW480 rerep inconclusive, RORgamma inh inconclusive
S=c1[nH]nc(CSCc2ccccc2Cl)n1C1CCCCC1	MCF10A rereplic inconclusive, VP16 counter inconclusive, RORgamma inh 0.5µM
COc1ccc(OC)c(C=Nc2ccccc2-c2nc3ccccc3[nH]2)c1	none
O=[N+]([O-])c1ccc(Cc2nnc(-c3ccc(F)cc3)o2)cc1	Chronic BCR inh inconclusive
COc1ccc(OCC(=O)Nn2c(-c3ccc(C)cc3)nc3ccccc3c2=O)cc1	SW480 rerep inconclusive, VP16 counter 6.3µM
O=C(c1cccc(Br)c1)N1CCCc2ccccc21	RORgamma inh inconclusive
Cc1ccc(CNc2ncccc2-c2nc3cc(Cl)ccc3o2)cc1	MCF10A rereplic inconclusive, RORgamma inh inconclusive, Chronic BCR inh inconclusive
O=C1CCC=C1C(O)c1ccccc1 (stereo not drawn)	none (no result: MCF10A rereplic, SW480 rerep, Chronic BCR inh, Giardia kill)
CC1CCCCN1S(=O)(=O)c1ccc2c(c1)C(C)(C)C(=O)N2C (stereo not drawn)	none
CSc1ccc(CN(C)Cc2nc3cc(C(F)(F)F)ccc3c(=O)[nH]2)cc1	VP16 counter inconclusive, RORgamma inh 12.6µM
Cc1ccc(CNC(=O)COC(=O)Cc2ccc(-c3ccccc3)cc2)cc1	MCF10A rereplic inconclusive, SW480 rerep inconclusive
CC1(C2CC2)NC(=O)N(CC(=O)N2CCN(S(=O)(=O)c3ccc(F)c(F)c3)CC2)C1=O (stereo not drawn)	none (no result: VP16 counter, RORgamma inh)
CCn1c(SCC(=O)Nc2ccc(OC)cc2)nc2nc3c(cc2c1=O)CCCC3	none
COc1ccc(CCNCc2csc3nc4ccccc4n23)cc1OC	SW480 rerep inconclusive, VP16 counter 6.31µM
O=C(Nc1ccc(C(F)(F)F)cc1Cl)c1ccc(Cn2cc(Br)cn2)o1	MCF10A rereplic 13µM (no result: Chronic BCR inh)
O=C(NCC1CCCO1)C(Cc1ccccc1)N1C(=O)C2C3C=CC(C4CC34)C2C1=O (stereo not drawn)	MCF10A rereplic 15µM, SW480 rerep inconclusive
COc1cc(OC)c(S(=O)(=O)Nc2ccccc2N2CCOCC2)cc1NC(C)=O	none
COc1cccc(/C=N/NC(N)=S)c1OCc1ccccc1Cl	MCF10A rereplic inconclusive, VP16 counter 4µM, RORgamma inh 3.2µM
Cc1ccc(-c2cn3nc(-c4ccccc4)c(-c4ccccc4)nc3n2)cc1	MCF10A rereplic inconclusive, SW480 rerep 18µM
CCc1ccc(N2CN(CCc3ccccc3)CNC2=S)cc1	VP16 counter 6.3µM, RORgamma inh 1.3µM
Nc1c(C(=O)NC23CC4CC(CC(C4)C2)C3)sc2nc3c(c(C(F)(F)F)c12)CCC3	MCF10A rereplic 1.6µM, SW480 rerep inconclusive, Chronic BCR inh inconclusive
COc1cccc(C2CC3(CC(C)(C)NC(=S)N3)Oc3cc(O)ccc32)c1 (stereo not drawn)	MCF10A rereplic inconclusive, SW480 rerep inconclusive, Chronic BCR inh inconclusive
COc1ccc(F)cc1CN1CCN(c2cc(C)nc3c4c(C)cc(C)nc4nn23)CC1	VP16 counter inconclusive, RORgamma inh 20µM (no result: MCF10A rereplic, SW480 rerep, Giardia kill)
CSc1ccc(C2C(C#N)=C(N)Oc3c2ccc(=O)c2c(C)oc(C)c32)cc1 (stereo not drawn)	MCF10A rereplic 18.4µM, VP16 counter inconclusive, RORgamma inh 6.31µM, Chronic BCR inh inconclusive
C#CCOc1ccc(C2C3=C(COC3=O)Nc3cc4c(cc32)OCO4)cc1OC (stereo not drawn)	MCF10A rereplic inconclusive, SW480 rerep 0.52µM, Chronic BCR inh inconclusive
CCC(=O)Nc1nnc(-c2ccc(OC)cc2)o1	VP16 counter 11µM, RORgamma inh inconclusive, Chronic BCR inh inconclusive
O=C(c1c(O)cc(O)cc1O)C1c2c(cc(O)c3c2O[C@H](c2ccc(O)cc2)[C@@H](O)C3)OC1c1ccc(O)cc1 (stereo partly drawn)	none (no result: VP16 counter, RORgamma inh)
COc1ccc(C2=NN(CN3C(=O)C(=O)c4ccccc43)C(c3cccc([N+](=O)[O-])c3)C2)cc1 (stereo not drawn)	MCF10A rereplic inconclusive
CC(C)(C)OC(=O)N1Cc2ccccc2C[C@H]1C(=O)N1CCC[C@H]1C(=O)O	none
Cc1cc(C)cc(NC(=S)Nc2cccc3ccccc23)c1	none
O=C1CC(SC2=NCCS2)C(=O)N1c1ccc(Br)cc1 (stereo not drawn)	none
CCOC(=O)c1cc(-c2ccc(F)cc2)n(CCC(=O)Nc2nc3cc(C)c(C)cc3s2)c1C	none (no result: MCF10A rereplic, SW480 rerep, VP16 counter, RORgamma inh, Giardia kill)
COc1ccc(N2CCN(C(=O)C(=O)c3cn(CC(=O)N4CCCCCC4)c4ccccc34)CC2)cc1	none
S=C(Nc1ccccc1)N1CCN(C(=S)c2ccccc2)CC1	Chronic BCR inh inconclusive
Cc1cccn2c(/C=N/OCc3cccc(F)c3)c(-c3ccc(Cl)cc3)nc12	MCF10A rereplic inconclusive, RORgamma inh 2.2µM
Cn1c(=O)c(NC2CCCCC2)c2c3c(cccc31)C(=O)c1ccccc1-2	MCF10A rereplic 3.7µM, SW480 rerep 23µM
Cn1ccnc1Sc1cc(NCCCO)c([N+](=O)[O-])c2nonc12	MCF10A rereplic 18µM, VP16 counter 11µM, RORgamma inh 1.3µM, Chronic BCR inh inconclusive
O=C(c1ccc(Cl)c(Cl)c1)c1cc(-c2ccccn2)c(N2CCOCC2)s1	MCF10A rereplic 21µM, Chronic BCR inh inconclusive
COc1ccc(CSCCc2n[nH]c(=S)n2-c2ccccc2)cc1C	RORgamma inh inconclusive
COc1cccc(N2[C@@H](CC(=O)O)c3cc(C(F)(F)F)ccc3S2(=O)=O)c1	none (no result: VP16 counter, RORgamma inh, Chronic BCR inh)
O=C(NCC1CCCO1)c1ccc(NC(=O)c2ccc(Br)cc2)cc1 (stereo not drawn)	none (no result: VP16 counter, RORgamma inh, Chronic BCR inh)
O=C(Nc1cc(-c2ccccc2)[nH]n1)c1ccccc1	MCF10A rereplic inconclusive, SW480 rerep 9.2µM, Chronic BCR inh inconclusive
CCOc1ccc(-c2nnc(NC(=O)Cc3cc(OC)c(OC)c(OC)c3)o2)cc1	VP16 counter inconclusive, RORgamma inh 11µM
CCN(CC)c1ccc(/C=N/NC(=O)Cc2cccs2)c(O)c1	MCF10A rereplic inconclusive, SW480 rerep inconclusive, VP16 counter 0.56µM, RORgamma inh 0.18µM
CC(=O)Nc1ccc(Nc2c3c4c(cccc4n(C)c2=O)C(=O)c2ccccc2-3)cc1	none
COc1ccccc1NC(=S)NC(=O)C(C)(C)C	none
COCCNC(=O)CN1CCC(NC(=O)c2ccco2)CC1	VP16 counter inconclusive, RORgamma inh 13µM, Chronic BCR inh inconclusive
